# Assay outcomes as filed in PubChem.
# MsrA inhibitor: bovine MsrA enzyme inhibitors, primary screen, biochemical, absorbance, HTS. Methionine sulfoxide reductase A (Bos taurus). purified bovine MsrA, absorbance read-out. inhibition, % at 15.5 µM. 0.75% of 360,000 active. AID 651718, 2012
# PLC-gamma1 inh: PLC-gamma1 enzyme inhibitors, primary screen, biochemical, fluorescence, purified enzyme; 0.84% of 370,000 active; AID 720700, 2013; inhibition, % at 12.2 µM; 1-phosphatidylinositol 4,5-bisphosphate phosphodiesterase gamma-1 (Homo sapiens), P19174; fluorogenic substrate; in the data active = inhibition above about 9.5%
# bovine MsrA act: bovine MsrA enzyme activators, primary screen, biochemical, absorbance, HTS; AID 602163, 2012; activation, % at 10.6 µM; 0.3% of 360,000 active; Methionine sulfoxide reductase A (Bos taurus); purified bovine MsrA, absorbance read-out; in the data active = activation above about 7.5%
# PLCb3 inh: human PLC-beta3 inhibitors, primary screen, biochemical, fluorescence. Purified PLC-beta3, fluorogenic substrate. inhibition, % at 12.2 µM. 0.18% of 370,000 active; in the data active = inhibition above about 11%
# Target sequence (Q01970 whole entry, looked up): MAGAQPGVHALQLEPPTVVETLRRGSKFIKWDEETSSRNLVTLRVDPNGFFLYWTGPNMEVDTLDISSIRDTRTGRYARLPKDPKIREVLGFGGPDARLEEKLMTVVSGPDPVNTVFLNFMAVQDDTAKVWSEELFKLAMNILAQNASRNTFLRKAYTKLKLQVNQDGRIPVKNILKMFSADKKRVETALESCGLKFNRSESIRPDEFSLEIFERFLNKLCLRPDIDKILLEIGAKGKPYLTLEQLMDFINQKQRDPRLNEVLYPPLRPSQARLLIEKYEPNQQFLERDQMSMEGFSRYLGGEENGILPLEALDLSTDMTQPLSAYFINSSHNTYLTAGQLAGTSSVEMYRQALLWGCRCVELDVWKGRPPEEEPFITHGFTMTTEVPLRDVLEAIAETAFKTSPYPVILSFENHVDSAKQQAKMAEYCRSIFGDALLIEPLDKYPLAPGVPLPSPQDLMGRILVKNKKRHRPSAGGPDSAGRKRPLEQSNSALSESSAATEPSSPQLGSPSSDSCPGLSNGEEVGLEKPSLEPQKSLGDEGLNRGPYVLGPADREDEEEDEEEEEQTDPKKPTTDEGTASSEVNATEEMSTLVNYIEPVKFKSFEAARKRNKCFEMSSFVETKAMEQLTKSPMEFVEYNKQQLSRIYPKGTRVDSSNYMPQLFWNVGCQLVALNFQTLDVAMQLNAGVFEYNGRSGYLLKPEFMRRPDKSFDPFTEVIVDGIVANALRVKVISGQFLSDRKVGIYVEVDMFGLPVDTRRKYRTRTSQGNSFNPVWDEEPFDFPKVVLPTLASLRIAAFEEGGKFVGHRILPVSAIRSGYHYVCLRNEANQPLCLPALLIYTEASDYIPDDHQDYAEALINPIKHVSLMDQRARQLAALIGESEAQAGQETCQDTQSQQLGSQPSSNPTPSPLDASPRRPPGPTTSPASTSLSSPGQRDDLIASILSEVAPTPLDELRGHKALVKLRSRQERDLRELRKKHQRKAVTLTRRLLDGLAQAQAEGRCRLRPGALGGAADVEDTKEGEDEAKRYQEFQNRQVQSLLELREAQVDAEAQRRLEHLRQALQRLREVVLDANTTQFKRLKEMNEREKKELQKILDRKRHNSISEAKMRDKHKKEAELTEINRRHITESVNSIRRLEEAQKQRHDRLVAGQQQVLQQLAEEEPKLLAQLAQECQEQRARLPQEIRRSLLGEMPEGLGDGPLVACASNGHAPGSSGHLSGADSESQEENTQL
# MsrA conf: bovine MsrA inhibitors, retest, confirmation, biochemical, absorbance, HTS; purified bovine MsrA, absorbance read-out; shares compounds with MsrA inhibitor; 41% of 2,300 active; AID 651822, 2012; inhibition, % at 15.5 µM;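 note: coupled to thioredoxin reductase with NADPH and selenocystamine and DMSO as substrate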
# Numbers stand for hits; i = inactive; nt = no result given. This is a sample that favours compounds with a hit; in the whole collection about 1.9% have one here. Cut-off read from the data, not from the text of the source, unless noted: active = inhibition above about 4.5%; inactive = the rest.
SMILES,MsrA inhibitor,PLC-gamma1 inh,bovine MsrA act,PLCb3 inh,MsrA conf
COCCNC(=S)N/N=C(\C)c1ccc(OC)cc1,i,i,i,i,nt
NC(=O)COc1ccc2oc(=O)cc(-c3cc4ccccc4o3)c2c1,23,i,i,i,20
CCN(CC)C(=O)CC[C@@H]1CC[C@]2(CCCN(Cc3cccnc3)C2)O1,nt,i,nt,i,nt
COCCn1c(C)cc(C(=O)COc2nc3ccccc3nc2C)c1C,4.8,i,i,i,i
COc1ccccc1C1=CC(=O)C[C@H](c2ccc3c(c2)OCO3)C1,6.3,i,i,i,i
COC(=O)[C@@]12CCCCC=C1N(CCc1ccc(Cl)cc1)C(=O)[C@H]2CC(=O)NCCc1ccccc1OC,nt,i,nt,i,nt
O=C(O)c1ccc(/C=C2\SC(=S)N(NC(=O)c3ccccc3[N+](=O)[O-])C2=O)cc1,4.8,i,i,i,i
CCc1cc2c(=O)c(-c3nc4ccccc4n3C)c(C)oc2c(CN2CCOCC2)c1O,5.0,i,i,i,i
O=c1oc2ccccc2c2c1ccc1ccccc12,6.2,i,i,i,5.0
CC(C)c1nc2c(s1)CCc1onc(-c3ccc(Cl)cc3)c1-2,i,i,i,i,nt
O=C(N/N=C/C=C/c1ccccc1)c1cccnc1,5.3,i,i,i,4.9
CCOC(=O)[C@]12CCCC=C1N(Cc1ccc(OC)cc1)C(=O)[C@@H]2CC(=O)NCCCOC,nt,i,nt,i,nt
CCCC[C@H]1C2CC(OC(=O)Nc3ccc(C#N)cc3)C(C2)[C@H]2CCCCN21 (stereo partly specified),nt,i,nt,i,nt
COCc1[nH]nc2c1C(c1ccc(Br)cc1)N(Cc1ccccc1)C2=O (stereo unspecified),i,i,nt,i,nt
Cc1cc(C(=O)N/N=C/C=C/c2ccccc2)n[nH]1,5.8,i,i,i,5.1
COc1cc2c(c3c1c(=O)c1ccccc1n3C)C=CC(C)(C)O2,i,i,nt,i,nt
COc1cc(/C=N/NC(=O)C(=O)NCC2CCCO2)ccc1O (stereo unspecified),4.8,i,i,i,i
CCCC[C@@H]1CNC(=O)C(=O)N1CCCC,i,i,i,i,nt
O=C(C[C@@H]1C[C@@H]2c3cc(NS(=O)(=O)c4ccc(F)cc4)ccc3O[C@@H]2[C@@H](CO)O1)NC1CCCCC1,i,i,i,i,nt
CCOc1ccc(NS(=O)(=O)c2ccc(OCC(=O)NCc3ccncc3)cc2)cc1,i,i,i,i,nt
Cn1c(/C=N/NC(=O)c2ccccc2Br)nc2ccccc21,5.3,i,i,i,i
COc1ccc(NS(=O)(=O)c2cccc(C(=O)NNC(=O)CNC(=O)c3ccccc3)c2)cc1,i,i,i,i,nt
COc1cccc(/C(C)=N/Nc2ccc(S(=O)(=O)N3CCCCC3)cn2)c1,4.8,i,i,i,i
Oc1ccc(/C=N/NC(=S)NCCN2CCOCC2)c(O)c1,i,i,i,i,nt
CC(=O)OC1COC(n2ccc3cc([N+](=O)[O-])ccc32)C(OC(C)=O)C1OC(C)=O (stereo unspecified),6.0,i,i,i,i
SMILES,MsrA inhibitor,PLC-gamma1 inh,bovine MsrA act,PLCb3 inh,MsrA conf
COC(=O)COc1ccc2oc(=O)cc(-c3cc4cccc(OC)c4o3)c2c1,7.4,i,i,i,15
COc1cccc(C(=O)N2CCC[C@@H]2C(=O)N2CCC[C@@H]2C(=O)NCc2ccccc2)c1,i,i,nt,i,nt
O=C(NN=Cc1ccccc1Cl)C(=O)Nc1cccc(C(F)(F)F)c1,i,i,nt,i,nt
Cc1ccc(Nc2n[nH]c(C)c2[N+](=O)[O-])cc1C,11,i,i,i,8.2
COc1ccc(-c2cc(=O)oc3c(C)c(O)ccc23)cc1,12,i,i,i,i
CC(=O)Nc1ccc(/C=N/NC(=O)c2cccc(S(=O)(=O)N3CCOCC3)c2)cc1,6.2,i,i,i,i
Cc1ccc(C)n1-n1c(C)nc2scc(-c3ccccc3)c2c1=O,27,i,i,i,26
CN(C)c1ccc(C=NNC(=S)Nc2ccc(F)cc2)cc1,i,i,i,i,nt
COc1ccc(N(CC(=O)Nc2ccccc2OC)S(=O)(=O)c2ccccc2)cc1Cl,i,i,i,i,nt
COC(=O)C1=C(C(=O)OC)C2CCCC1C1N=NN(c3ccccc3)C21 (stereo unspecified),i,i,nt,i,nt
CC1(C)S/C(=N/N=C/c2cccs2)NC1=O,4.7,i,i,i,i
O=C1N/C(=N\S(=O)(=O)Cc2ccccc2)S/C1=C/c1cccc([N+](=O)[O-])c1,5.6,i,i,i,i
CC(C)C[C@H](NC(=O)c1nc[nH]c1C(=O)N[C@@H](CCCCN)C(=O)OC(C)(C)C)C(=O)OC(C)(C)C,nt,nt,i,nt,nt
N/C(=N\N=C\c1ccco1)SC1CC(=O)N(c2ccccc2)C1=O (stereo unspecified),6.8,i,i,i,i
CCOc1ccc(/C=N/n2nnnc2N)cc1OCC,4.8,i,i,i,i
Cc1nn(CCC(N)=S)c2nc(-c3cccs3)cc(C(F)(F)F)c12,4.8,i,i,i,i
O=C(Nc1ccc2c(c1)OCCO2)C1C(c2ccccc2)=Nc2ccccc2N1C(=O)c1cccnc1 (stereo unspecified),i,i,nt,i,nt
CCOc1cccc(C=NNc2nc(=O)cc(C(=O)OC)s2)c1O,i,i,nt,i,nt
O=C(/C=C/c1cccs1)Nc1ccncc1,5.9,i,i,i,5.3
Cc1ccc(C(=O)N/N=C/C=C/c2ccccc2)o1,8.8,i,i,i,8.2
CC(OC(=O)c1ccccn1)C(=O)Nc1ccc(C(F)(F)F)cc1 (stereo unspecified),i,i,i,i,nt
CCc1cc2c(=O)c(-c3nc4ccccc4n3C)c(C)oc2c(CN2CCN(CCO)CC2)c1O,5.2,i,i,i,i
COc1ccc(OCC(O)COc2ccc(C(=O)O)cc2)cc1 (stereo unspecified),i,i,i,i,nt
CCN(CC)C(=O)COc1cc(C)c(Cl)c(C)c1,37,i,i,i,i
COc1cccc2cc(-c3cc(=O)oc4ccc(O)cc34)oc12,17,i,i,i,13
SMILES,MsrA inhibitor,PLC-gamma1 inh,bovine MsrA act,PLCb3 inh,MsrA conf
CC(C)(C)NC(=O)NC(=O)C[n+]1ccc(Cc2ccc([N+](=O)[O-])cc2)cc1,12,i,i,i,i
COc1cc(/C=N/NC(=O)c2ccc(CSc3nncn3C)cc2)cc(OC)c1O,5.0,i,i,i,i
Cn1cc(-c2cccc3[nH]cc(-c4ccccc4)c23)c2ccccc21,nt,i,nt,i,nt
C/C(=N\N=C(/N)SC1CC(=O)N(c2ccccc2)C1=O)c1cccs1 (stereo unspecified),5.1,i,i,i,i
Cc1nc2scc(-c3ccccc3)c2c(=O)n1N=C1C=CC(=O)C=C1,i,i,nt,i,nt
COc1cc(OC)cc(-c2oc(=O)c3cc(OC)c(OC)cc3c2C#CCCO)c1,11.4,i,i,i,7.8
C#CCNC(=O)C[C@H]1C[C@@]2(C(=O)OC)C(=C[C@H](C(C)C)O[C@@H]2C2CC2)N(CCc2ccc(OC)c(OC)c2)C1=O,nt,i,nt,i,nt
Cc1onc(-c2ccccc2)c1C(=O)N/N=C/C=C/c1ccccc1,i,i,i,i,nt
Cc1ccn2c(=O)c(C(=O)O)cnc2c1,4.7,i,i,i,i
